Reference: PubChem BioAssay (EPA / NIEHS)
“And” between values parts separate entries of the source, which are not always exact repeats. Equal entries are not always repeated. Some structures have more than one record in an assay (separate samples or runs), and their calls can disagree. The source made the active and inactive calls. The calls were made as follows: active = hit-call score of the fitted dose curve at least 0.9, where 1 is the maximum; inactive = score below 0.9.

What follows are compounds tested on TIMP metallopeptidase inhibitor 2 (TIMP2), TIMP2 (gene 7077) (assay: BSK_hDFCGF_TIMP2: BioMAP Diversity Plus: hDFCGF Assay for TIMP metallopeptidase inhibitor 2 (TIMP2) Biomarker Activity (AID 2284289)). Settings: primary human foreskin fibroblasts.
Method in brief: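 Primary human foreskin fibroblasts in the hDFCGF system, dosed for 24 h; TIMP-2 level measured by ELISA, fitted in the positive direction against DMSO; cytotoxicity checked in parallel by sulforhodamine B total protein staining.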

Row | Compound | AC50 | outcome
1 | Oc1c(Cl)cc(Cl)cc1Sc1cc(Cl)cc(Cl)c1O | 2.33 µM (active) and 1.67 µM (active) | 
2 | O=C(CC(=O)C(F)(F)C(F)(F)C(F)(F)F)c1cccs1 | 7.8 µM (active) | inactive
3 | C=CC(=O)OCCC(F)(F)C(F)(F)C(F)(F)C(F)(F)C(F)(F)C(F)(F)C(F)(F)C(F)(F)F |  | inactive
4 | O=C(O)CCC(F)(F)C(F)(F)C(F)(F)C(F)(F)C(F)(F)C(F)(F)F |  | inactive
5 | O=C(O)CCC(F)(F)C(F)(F)C(F)(F)C(F)(F)C(F)(F)F |  | inactive
6 | OCC(F)(F)C(F)(F)C(F)(F)C(F)(F)C(F)(F)C(F)(F)C(F)(F)C(F)(F)C(F)(F)C(F)(F)C(F)(F)F |  | inactive
7 | O=P(O)(O)CCC(F)(F)C(F)(F)C(F)(F)C(F)(F)C(F)(F)C(F)(F)F |  | inactive
8 | CN(CCO)S(=O)(=O)C(F)(F)C(F)(F)C(F)(F)C(F)(F)C(F)(F)C(F)(F)C(F)(F)C(F)(F)F | 30.1 nM (active) and 23.8 nM (active) | 
9 | Oc1ccc(Cc2ccccc2O)cc1 |  | inactive
10 | CCCCCCCCCCCC | 12.6 µM (active) and 5.39 µM (active) | 
11 | O=S(=O)(O)C(F)(F)C(F)(F)C(F)(F)C(F)(F)C(F)(F)C(F)(F)C(F)(F)C(F)(F)C(F)(F)C(F)(F)F |  | inactive
12 | CN(Cc1cnc2nc(N)nc(N)c2n1)c1ccc(C(=O)N[C@@H](CCC(=O)O)C(=O)O)cc1 |  | inactive
13 | O=C1NS(=O)(=O)c2ccccc21 |  | inactive
14 | O=P(O)(O)CCC(F)(F)C(F)(F)C(F)(F)C(F)(F)C(F)(F)C(F)(F)C(F)(F)C(F)(F)F |  | inactive
15 | O=C(O)C(F)(F)OC(F)(F)C(F)(F)OC(F)(F)C(F)(F)OC(F)(F)C(F)(F)C(F)(F)C(F)(F)F | 7.91 µM (active) and 7.94 µM (active) | 

These compounds were tested on Interleukin-1 alpha (IL1a), IL1A (gene 3552) (assay: BSK_IMphg_IL1a: BioMAP Diversity Plus: IMphg Assay for Interleukin-1 alpha (IL1a) Biomarker Activity (AID 2284290)). Settings: primary human endothelial cells with macrophages.
Method in brief: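 Human venular endothelial cells co-cultured with macrophages, IMphg system. IL-1α is measured by ELISA 24 h after dosing and fitted in the positive direction against DMSO. Cytotoxicity is assessed by SRB staining of parallel cultures.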

Row | Compound | AC50 | outcome
16 | O=C(CC(=O)C(F)(F)C(F)(F)C(F)(F)F)c1cccs1 | 47.6 µM (active) | inactive
17 | C=CC(=O)OCCC(F)(F)C(F)(F)C(F)(F)C(F)(F)C(F)(F)C(F)(F)C(F)(F)C(F)(F)F |  | inactive
18 | O=C(O)CCC(F)(F)C(F)(F)C(F)(F)C(F)(F)C(F)(F)C(F)(F)F | 5.95 µM (active) and 16.4 µM (active) and 20.5 µM (active) | 
19 | O=C(O)CCC(F)(F)C(F)(F)C(F)(F)C(F)(F)C(F)(F)F | 9.45 µM (active) | inactive
20 | OCC(F)(F)C(F)(F)C(F)(F)C(F)(F)C(F)(F)C(F)(F)C(F)(F)C(F)(F)C(F)(F)C(F)(F)C(F)(F)F |  | inactive
21 | O=P(O)(O)CCC(F)(F)C(F)(F)C(F)(F)C(F)(F)C(F)(F)C(F)(F)F |  | inactive
22 | CN(CCO)S(=O)(=O)C(F)(F)C(F)(F)C(F)(F)C(F)(F)C(F)(F)C(F)(F)C(F)(F)C(F)(F)F |  | inactive
23 | O=S(=O)(O)C(F)(F)C(F)(F)C(F)(F)C(F)(F)C(F)(F)C(F)(F)C(F)(F)C(F)(F)C(F)(F)C(F)(F)F |  | inactive
24 | CN(Cc1cnc2nc(N)nc(N)c2n1)c1ccc(C(=O)N[C@@H](CCC(=O)O)C(=O)O)cc1 |  | inactive
25 | O=P(O)(O)CCC(F)(F)C(F)(F)C(F)(F)C(F)(F)C(F)(F)C(F)(F)C(F)(F)C(F)(F)F |  | inactive
26 | O=C(O)C(F)(F)OC(F)(F)C(F)(F)OC(F)(F)C(F)(F)OC(F)(F)C(F)(F)C(F)(F)C(F)(F)F | 44.1 µM (active) and 22.4 µM (active) | 

What follows are compounds tested on E-selectin (Homo sapiens) (UniProt P16581) (assay: BSK_IMphg_ESelectin: BioMAP Diversity Plus: IMphg Assay for Eselectin Biomarker Activity (AID 2284291)). Settings: primary human endothelial cells with macrophages.
Method in brief: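 Human venular endothelial cell–macrophage co-culture, E-selectin measured by ELISA 24 h after chemical dosing. Signal fitted in the positive direction against DMSO as negative control and baseline.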

Chain of E-selectin (Homo sapiens) (P16581 whole entry, looked up): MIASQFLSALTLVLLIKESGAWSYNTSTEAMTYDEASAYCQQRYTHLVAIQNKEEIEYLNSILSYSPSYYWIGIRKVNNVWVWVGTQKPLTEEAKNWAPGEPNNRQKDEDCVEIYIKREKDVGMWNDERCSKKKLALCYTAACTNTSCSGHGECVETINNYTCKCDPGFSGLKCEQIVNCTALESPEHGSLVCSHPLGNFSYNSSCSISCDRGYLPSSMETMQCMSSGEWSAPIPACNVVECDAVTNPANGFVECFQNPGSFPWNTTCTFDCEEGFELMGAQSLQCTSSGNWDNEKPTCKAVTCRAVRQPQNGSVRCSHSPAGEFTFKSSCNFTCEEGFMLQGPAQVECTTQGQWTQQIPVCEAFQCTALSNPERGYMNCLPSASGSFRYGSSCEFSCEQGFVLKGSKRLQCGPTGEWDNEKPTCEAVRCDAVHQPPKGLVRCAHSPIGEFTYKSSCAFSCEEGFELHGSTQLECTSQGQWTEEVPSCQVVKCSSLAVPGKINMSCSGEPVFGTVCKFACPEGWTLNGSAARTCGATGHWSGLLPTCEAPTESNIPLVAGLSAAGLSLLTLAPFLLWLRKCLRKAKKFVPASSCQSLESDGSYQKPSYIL

Row | Compound | AC50 | outcome
27 | O=C(CC(=O)C(F)(F)C(F)(F)C(F)(F)F)c1cccs1 | 40.3 µM (active) and 42 µM (active) | 
28 | C=CC(=O)OCCC(F)(F)C(F)(F)C(F)(F)C(F)(F)C(F)(F)C(F)(F)C(F)(F)C(F)(F)F |  | inactive
29 | O=C(O)CCC(F)(F)C(F)(F)C(F)(F)C(F)(F)C(F)(F)C(F)(F)F |  | inactive
30 | O=C(O)CCC(F)(F)C(F)(F)C(F)(F)C(F)(F)C(F)(F)F |  | inactive
31 | OCC(F)(F)C(F)(F)C(F)(F)C(F)(F)C(F)(F)C(F)(F)C(F)(F)C(F)(F)C(F)(F)C(F)(F)C(F)(F)F | 155 nM (active) and 396 nM (active) | 
32 | O=P(O)(O)CCC(F)(F)C(F)(F)C(F)(F)C(F)(F)C(F)(F)C(F)(F)F |  | inactive
33 | CN(CCO)S(=O)(=O)C(F)(F)C(F)(F)C(F)(F)C(F)(F)C(F)(F)C(F)(F)C(F)(F)C(F)(F)F |  | inactive
34 | O=S(=O)(O)C(F)(F)C(F)(F)C(F)(F)C(F)(F)C(F)(F)C(F)(F)C(F)(F)C(F)(F)C(F)(F)C(F)(F)F |  | inactive
35 | CN(Cc1cnc2nc(N)nc(N)c2n1)c1ccc(C(=O)N[C@@H](CCC(=O)O)C(=O)O)cc1 |  | inactive
36 | O=P(O)(O)CCC(F)(F)C(F)(F)C(F)(F)C(F)(F)C(F)(F)C(F)(F)C(F)(F)C(F)(F)F | 37.8 µM (active) and 34.5 µM (active) | 
37 | O=C(O)C(F)(F)OC(F)(F)C(F)(F)OC(F)(F)C(F)(F)OC(F)(F)C(F)(F)C(F)(F)C(F)(F)F | 40.8 µM (active) and 31.9 µM (active) | 
